Results from PubChem BioAssay (NCATS).
“And” between values parts separate entries of the source, which are not always exact repeats. Equal values may be shown once. Inconclusive results are not listed. The source made the active and inactive calls. Calls follow the shape of the dose curve; as a rule, active = well fitted curve in the direction sought with a large enough effect; inconclusive = small, poorly fitted or top-dose-only effect, or another doubt; inactive = no such curve, though single readings can be large; an effect the other way counts as inactive or inconclusive.

Columns and labels:
[1] = UWB1.289 Cancer Cell Toxicity qHTS against the NCATS CANVASS Library (AID 1347347); also: nearly all actives have a fitted effect of over 60% in size; also: potency is read from the fitted curve at half-maximal effect
How it was run: (§1)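 Viability read-out: CellTiter-Glo luminescence after 72 h compound exposure at 37 °C/5% CO2. Cells plated at 1000/well, 4 h pre-incubation; 11-point titration. Bortezomib served as control.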

[2] = U-118MG Cancer Cell Toxicity qHTS against the NCATS CANVASS Library (AID 1347351); also: potency is read from the fitted curve at half-maximal effect
How it was run: as §1

[3] = COV-362 Cancer Cell Toxicity qHTS against the NCATS CANVASS Library (AID 1347352); also: potency is read from the fitted curve at half-maximal effect
How it was run: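 First, 1000 cells go into each well and rest for 4 hours. Next, an 11-point dilution range is pinned in. Plates then incubate 72 hours before CellTiter-Glo addition and luminescence reading.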

[4] = qHTS for Antimalaria activity screened against the NCATS CANVASS Library (AID 1347380); also: nearly all actives have a fitted effect of over 40% in size; also: potency is read from the fitted curve at half-maximal effect
How it was run: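 Compounds are titrated over 11 concentrations onto Dd2 parasite cultures (0.3% parasitemia, 2.5% hematocrit). Growth over 72 h at 37C in low oxygen is measured as SYBR Green DNA fluorescence after lysis.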

[5] = qHTS for Activators of p53 Stress Response Pathway screened against the NCATS CANVASS Library (AID 1347388); also: potency is read from the fitted curve at half-maximal effect
How it was run: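 Beta-lactamase reporter driven by p53 response elements in HCT-116 cells, read as the 460 nm/530 nm emission ratio after CCF4 loading, following 16 h of exposure to an 11-point series. Cell viability was measured in the same wells by CellTiter-Glo luminescence.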

[6] = Vero-766 cells viability qHTS against the NCATS CANVASS Library: Counterscreen for Zika virus inhibition assay (AID 1347394); also: nearly all actives have a fitted effect of over 60% in size; also: potency is read from the fitted curve at half-maximal effect
How it was run: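 CellTiter-Glo luminescence, lower signal indicating cytotoxicity. Vero 766 cells without Zika virus, 1000 cells/well, plated overnight, then treated 72 h at 37C across an 11-point series.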

[7] = Panc-1005 Cancer Cell Toxicity qHTS against the NCATS CANVASS Library (AID 1347349); also: nearly all actives have a fitted effect of over 60% in size; also: potency is read from the fitted curve at half-maximal effect
How it was run: as §1

[8] = A2780 Cisplatin Sensitive Ovarian Cancer Cell Toxicity qHTS against the NCATS CANVASS Library (AID 1347353); also: nearly all actives have a fitted effect of over 60% in size; also: potency is read from the fitted curve at half-maximal effect
How it was run: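 Cells are plated at 750 per well and rest for 4 hours. Compounds are added across eleven concentrations, and incubated 72 hours before ATP is quantified by luminescence.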

[9] = molecular target: Nuclear receptor subfamily 1 group I member 3 (Homo sapiens) (UniProt Q14994); experiment: qHTS for Constitutive Androstane Receptor (CAR) Agonist screened against the NCATS CANVASS Library (AID 1347373);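 also: every well also contained 1.5 µM PK11195 alongside the test compound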
How it was run: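 Cells were plated and allowed to attach for 4hr, then dosed with compound in an 11-point series alongside 1.5uM PK11195. After 24hr at 37C, viability was measured fluorometrically and CAR-driven CYP2B6 reporter luminescence was recorded.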

[10] = qHTS for activators of Nrf2/ARE signaling pathway screened against the NCATS CANVASS Library (AID 1347391); also: nearly all actives have a fitted effect of over 60% in size; also: potency is read from the fitted curve at half-maximal effect
How it was run: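 Beta-lactamase reporter signal, read as 460 and 530 nm emission under 405 nm excitation after 2 h CCF4 loading, reflected ARE activation in HepG2 cells treated 16 h with an 11-point series.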

[11] = Viability qHTS for inhibitors of the SERCaMP assay screened against the NCATS CANVASS Library (AID 1347400); also: nearly all actives have a fitted effect of over 70% in size; also: potency is read from the fitted curve at half-maximal effect
How it was run: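 Seed SH-SY5Y-GLuc SERCaMP MJH297 cells at 1000 per well, incubate 4 h, add compounds across an 11-point range, incubate 48 h at 37C, then add CellTiter-Glo and read luminescence.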

[12] = HPAF-II Cancer Cell Toxicity qHTS against the NCATS CANVASS Library (AID 1347346); also: nearly all actives have a fitted effect of over 55% in size; also: potency is read from the fitted curve at half-maximal effect
How it was run: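 First, HPAF-II cells are plated (1000 cells/well) and held 4 h at 37 degrees C. Next, compounds are pin-transferred as an 11-point series. After 72 h, CellTiter-Glo is added and luminescence measured.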

[13] = qHTS for Hypoxia signaling pathway (HIF-1) agonists against the NCATS CANVASS Library (AID 1347375)
How it was run: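 Cells plated and rested 5 h, compounds pinned in DMSO across 11 concentrations, incubated 17 h at 37C, loaded with CCF4-AM for 2 h, fluorescence read at 460 and 530 nm, then CellTiter-Glo luminescence measured for viability and normalization.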

[14] = qHTS assay for small molecule disruptors of mitochondrial membrane potential screened against the NCATS CANVASS Library (AID 1347389)
How it was run: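 Mitochondrial depolarization in HepG2 cells is scored as a falling aggregate-to-monomer fluorescence ratio after 1 hr compound exposure and 30 min staining with Mito-MPS dye at 37C, each compound tested as an 11-point titration.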

[15] = OV-SAHO Cancer Cell Toxicity qHTS against the NCATS CANVASS Library (AID 1347348); also: nearly all actives have a fitted effect of over 55% in size; also: potency is read from the fitted curve at half-maximal effect
How it was run: as §1

Measured: Potency

Chain of Nuclear receptor subfamily 1 group I member 3 (Homo sapiens) (Q14994 whole entry, looked up): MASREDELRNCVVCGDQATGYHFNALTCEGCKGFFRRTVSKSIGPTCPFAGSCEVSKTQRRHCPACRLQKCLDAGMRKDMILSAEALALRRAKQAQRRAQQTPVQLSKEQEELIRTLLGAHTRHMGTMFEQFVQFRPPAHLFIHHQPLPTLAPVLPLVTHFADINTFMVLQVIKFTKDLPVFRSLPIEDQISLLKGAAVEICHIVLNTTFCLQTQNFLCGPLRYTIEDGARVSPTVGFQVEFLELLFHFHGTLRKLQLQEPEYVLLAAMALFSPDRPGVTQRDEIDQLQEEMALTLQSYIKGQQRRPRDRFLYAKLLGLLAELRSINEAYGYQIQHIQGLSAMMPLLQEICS

CC[C@@H](c1cc(OC)c(OC)cc1OC)[C@H](C)[C@@H](/C(C)=C/c1cc(OC)c(OC)cc1OC)c1cc(OC)c(OC)cc1OC
inactive: [1] | [2] | [3] | [5] | [6]
active: [4] 747 nM and 1.88 µM

C=C1C(=O)O[C@H]2[C@H]1CCC(C)=C1CC[C@@](C)(O)[C@@H]12
active: [1] 18.8 µM | [7] 16.8 µM | [3] 16.7 µM | [8] 4.18 µM | [10] 0.186 µM | [11] 42.8 µM
inactive: [9] | [5] | [6]

C=C1C[C@H]2O[C@@H]3[C@@H]4[C@H](CC[C@@](C)(O)[C@@H]42)[C@H](C)COC3(C)[C@@H](OC(=O)CCCCCCC)C[C@H]1O (some centres not stated)
active: [4] 0.0059 µM | [10] 20.9 µM
inactive: [2] | [11]

CC(C)[C@@H]1CC(=O)c2coc3c2[C@H]1C[C@@H](C)C3=O
inactive: [12] | [9] | [13] | [5]

COc1cc(C2C3=C(Cc4cc5c(cc42)OCO5)C(=O)OC3)cc(OC)c1OC (configuration not stated)
active: [8] 0.0833 µM | [4] 9.41 µM | [6] 0.186 µM | [11] 0.0604 µM
inactive: [9] | [13] | [5] | [14]

CC[C@@H]1[C@H](C)[C@H](c2cc(OC)c(OC)cc2OC)[C@@H](C)[C@H](c2cc(OC)c(OC)cc2OC)[C@]12C=C(OC)C(=O)C=C2OC
active: [12] 18.8 µM | [4] 2.98 µM
inactive: [9] | [10]

CC1=C[C@H]2[C@H]3C(=O)C(c4ccc(O)cc4)=C[C@@]3(c3ccc(O)cc3)[C@@H]1C(=O)[C@]2(C)O
active: [4] 0.0019 µM | [5] 0.331 µM | [11] 0.48 µM
inactive: [15] | [9]

O[C@H]1C=C2[C@H]3CN(Cc4cc5c(cc43)OCO5)[C@H]2C[C@@H]1O
active: [8] 9.35 µM | [4] 5.29 µM
inactive: [9] | [13] | [5] | [10]

COc1ccc([C@@H]2c3cc4c(cc3C[C@H](C)C2C)OCO4)cc1OC (some centres not stated)
inactive: [2]
active: [5] 7.41 µM | [11] 27 µM

C[C@H](c1cnc(N)[nH]1)c1ccc(O)c2[nH]cc(-c3cnc(-c4c[nH]c5ccccc45)c(=O)[nH]3)c12
inactive: [1] | [7] | [2] | [3] | [10] | [6]

C[C@H](CCC(O)C(C)(O)CO)[C@@]1(O)CC[C@@]2(C)C3=C(CC[C@@]21C)[C@@]1(C)CCC(OC(=O)CCC(=O)O)C(C)(C)[C@@H]1CC3 (some centres not stated)
inactive: [7] | [2] | [3] | [8] | [9] | [13]

C=C[C@]1(C)CC[C@@H]([C@H](C)C(=O)/C=C/C(C)(C)O)O1
inactive: [12] | [7] | [2] | [3] | [13] | [4] | [5]
active: [10] 16.6 µM

CC[C@H]1[C@@H](C)[C@@H](c2cc(OC)c(OC)cc2OC)[C@H](C)[C@@H](c2cc(OC)c(OC)cc2OC)[C@@]12C=C(OC)C(=O)C=C2OC
inactive: [9]
active: [12] 21.1 µM | [1] 23.6 µM | [7] 16.8 µM

O=C1CCC(=O)N(O)CCCCCNC(=O)CCC(=O)N(O)CCCCCNC(=O)CCC(=O)N(O)CCCCCN1
inactive: [9] | [5]
active: [12] 7.49 µM | [15] 11.8 µM | [7] 8.41 µM | [8] 26.4 µM | [4] 4.72 µM

CO[C@@H]1[C@H](O)[C@@H](C)O[C@@H](OC[C@@H]2C(C)OC(=O)/C=C/[C@H](C)C(O[C@@H]3O[C@H](C)CC4(OC(=O)O[C@@H]4C)C3O)[C@@H](C)CC(C)C(=O)/C=C/[C@H]3OC23)[C@@H]1OC (some centres not stated)
active: [1] 18.8 µM | [2] 16.8 µM | [8] 11.8 µM | [4] 14.9 µM | [11] 42.8 µM
inactive: [12] | [13] | [5] | [6]

C[C@H]1CCC2(OC1)O[C@H]1C[C@H]3[C@@H]4CC(=O)[C@]5(O)C[C@H](O)CC[C@@]5(C)[C@H]4CC[C@@]3(C)[C@H]1[C@H]2C (some centres not stated)
inactive: [15] | [2] | [3] | [13]

COC(=O)[C@@]1(C)CCC[C@]2(C)c3cc(OC)ccc3CC[C@@H]12
inactive: [1] | [15] | [7] | [2] | [3] | [8] | [10] | [6] | [11]
